Data published in PubChem BioAssay (EPA / NIEHS).
Active and inactive are the calls of the source. Rule for the calls: active = hit-call score of the fitted dose curve at least 0.9, where 1 is the maximum; inactive = score below 0.9.

Test system: not listed separately
Assay: ATG_M_32_CIS: Attagene CIS-FACTORIAL HepG2 Assay for M32 Transcription Factor (Internal Marker) (AID 2282949);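 note: background control marker of the multiplexed CIS panel rather than a real target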
Settings: HepG2 Attagene cis-factorial M32 reporter, mRNA; actives raise or lower the signal
Summary of the method: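 Internal background marker read-out: RT-PCR/capillary electrophoresis fluorescence of reporter transcripts from transiently transfected HepG2 cells after 24 h chemical exposure. Activity fitted bidirectionally relative to DMSO negative control.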

Row | SMILES | outcome
1 | CCc1ccc(C=O)cc1 | inactive
2 | Cc1ccccc1C=O | inactive
3 | Cc1ccc(O)c(C(C)(C)C)c1 | inactive
4 | [Ca+2] | inactive
5 | CCCCCCOC(=O)CCCCC | inactive

Test system: not listed separately
Assay: ATG_M_06_CIS: Attagene CIS-FACTORIAL HepG2 Assay for M06 Transcription Factor (Internal Marker) (AID 2282950)
Settings: HepG2 Attagene CIS-FACTORIAL M06 internal marker reporter; actives raise or lower the signal
Summary of the method: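 Fluorescence-labelled RT-PCR products from cis-promoter reporter units, cut with HpaI and resolved by capillary electrophoresis, give the signal. Cells are human HepG2, dosed for 24 h. Serves as background control, fitted relative to DMSO.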

Row | SMILES | outcome
6 | CC(C)C[C@H]1C(=O)N2CCC[C@H]2[C@]2(O)O[C@](NC(=O)[C@@H]3C=C4c5cccc6[nH]c(Br)c(c56)C[C@H]4N(C)C3)(C(C)C)C(=O)N12 | inactive
7 | C=CC(C)(CCC=C(C)C)OC=O (stereo not given) | inactive
8 | NC(=O)Nc1ccc(Cl)cc1 | inactive
9 | O=C(O)c1ccc(C(=O)O)cc1 | inactive
10 | O=C(O)CCCCC1CCSS1 (stereo not given) | inactive
11 | Cc1ccc(C(=O)O)o1 | inactive
12 | CC(C)(C)NC(N)=O | inactive
13 | O=S(=O)(O)c1cccc2c(S(=O)(=O)O)cccc12 | inactive
14 | CCC/C=C/C=O | inactive
15 | O=C(Cl)c1cccc(C(=O)Cl)c1 | inactive
16 | O=c1cc(-c2ccccc2)oc2cc(O)cc(O)c12 | inactive
17 | NC(N)=NC(=O)c1nc(Cl)c(N)nc1N | inactive
18 | O=C(O)c1cccc([N+](=O)[O-])c1 | inactive
19 | CC1=CCC(O)(C(C)C)CC1 (stereo not given) | inactive
20 | CN(C)c1ccc(O)c2c1C[C@H]1C[C@H]3[C@H](N(C)C)C(=O)C(C(N)=O)=C(O)[C@@]3(O)C(=O)C1=C2O | inactive
21 | O=C(O)CN(CCN(CC(=O)O)CC(=O)O)CCN(CC(=O)O)CC(=O)O | inactive
22 | O=C=NC1CCC(CC2CCC(N=C=O)CC2)CC1 (stereo not given) | inactive
23 | CC1CC(OC(=O)c2ccccc2O)CC(C)(C)C1 (stereo not given) | inactive
24 | CN(C)C(=N)N=C(N)N | inactive
25 | C[C@H]1C[C@@H]2[C@H]([C@@H](O)C[C@@]3(C)[C@H]2CC[C@]3(O)C(=O)CO)[C@@]2(C)C=CC(=O)C=C12 | inactive
26 | Cc1cccc(Nc2ccccc2C(=O)O)c1C | inactive
27 | CCc1ccc(C=O)cc1 | inactive
28 | Cc1ccc(O)c(C(C)(C)C)c1 | inactive
29 | [Ca+2] | inactive

Biological target: Hypoxia-inducible factor 1-alpha (Homo sapiens) (UniProt Q16665)
Sequence (Q16665 whole entry, looked up): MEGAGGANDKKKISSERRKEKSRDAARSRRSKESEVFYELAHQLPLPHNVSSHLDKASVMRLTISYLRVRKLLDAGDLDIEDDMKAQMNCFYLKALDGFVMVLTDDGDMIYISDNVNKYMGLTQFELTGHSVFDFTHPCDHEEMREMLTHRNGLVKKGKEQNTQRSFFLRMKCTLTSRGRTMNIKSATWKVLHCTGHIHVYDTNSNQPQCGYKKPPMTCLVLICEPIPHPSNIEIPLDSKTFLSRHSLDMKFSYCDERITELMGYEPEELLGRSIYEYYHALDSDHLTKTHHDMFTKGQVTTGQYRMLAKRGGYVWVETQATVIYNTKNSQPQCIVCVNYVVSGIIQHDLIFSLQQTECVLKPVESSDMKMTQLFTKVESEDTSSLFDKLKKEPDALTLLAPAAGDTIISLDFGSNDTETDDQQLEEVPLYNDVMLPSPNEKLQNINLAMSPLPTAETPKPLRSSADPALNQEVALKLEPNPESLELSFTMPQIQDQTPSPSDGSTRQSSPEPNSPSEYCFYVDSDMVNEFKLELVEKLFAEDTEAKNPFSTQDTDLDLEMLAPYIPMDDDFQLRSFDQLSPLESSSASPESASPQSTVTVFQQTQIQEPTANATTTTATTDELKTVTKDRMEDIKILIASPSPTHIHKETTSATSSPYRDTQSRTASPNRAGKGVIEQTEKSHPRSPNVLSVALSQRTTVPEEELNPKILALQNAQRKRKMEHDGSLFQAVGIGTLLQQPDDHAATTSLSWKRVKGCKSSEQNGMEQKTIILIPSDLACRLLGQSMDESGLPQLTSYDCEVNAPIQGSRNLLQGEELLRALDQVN
Assay: ATG_HIF1a_CIS: Attagene CIS-FACTORIAL HepG2 Assay for human Hypoxia Inducible Factor 1 (HIF1A) (AID 2282951)
Settings: HepG2 Attagene cis-factorial HIF1a reporter transcription; actives raise or lower the signal
Summary of the method: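 After 24 h chemical exposure of reporter-transfected HepG2 cells, reporter cDNA was PCR-amplified, labelled by 6-FAM primer extension (2 min 95 C, 20 s 68 C, 10 min 72 C), HpaI-cut (2 h, 37 C) and analysed by CE.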

Row | SMILES | outcome | AC50
30 | CCOc1ccccc1OCC | inactive | –
31 | C=CC(C)(CCC=C(C)C)OC=O (stereo not given) | inactive | –
32 | O=C1CCCCCCCCCCCCCCO1 | inactive | –
33 | C=C(C)C(=O)O | inactive | –
34 | CC(C)(C)NC(N)=O | inactive | –
35 | CCC/C=C/C=O | inactive | –
36 | Nc1ccc(S(N)(=O)=O)cc1 | inactive | –
37 | CCN(CC)c1ccc(C(=C2C=CC(=[N+](CC)CC)C=C2)c2ccc(S(=O)(=O)O)cc2S(=O)(=O)[O-])cc1 | inactive | –
38 | CCCc1ccccc1O | inactive | –
39 | C=CC[N+](C)(C)CC=C | inactive | –
40 | CCCCN | inactive | –
41 | O=C(O)c1cccc([N+](=O)[O-])c1 | inactive | –
42 | CC(C)CCCCCCCOC(=O)c1ccc(C(=O)OCCCCCCCC(C)C)c(C(=O)OCCCCCCCC(C)C)c1 | inactive | –
43 | CCCCCCCCCC=O | – | 19.8 µM (active)
44 | CN(C)C(=N)N=C(N)N | inactive | –
45 | COc1cc(C=O)ccc1OC(=O)C(C)C | inactive | –
46 | CCC(C)CCCC(C)(C)O (stereo not given) | inactive | –
47 | CCCCCCOC(=O)CCCCC | inactive | –

Biological target: Hepatocyte nuclear factor 6 (Homo sapiens) (UniProt Q9UBC0)
Sequence (Q9UBC0 whole entry, looked up): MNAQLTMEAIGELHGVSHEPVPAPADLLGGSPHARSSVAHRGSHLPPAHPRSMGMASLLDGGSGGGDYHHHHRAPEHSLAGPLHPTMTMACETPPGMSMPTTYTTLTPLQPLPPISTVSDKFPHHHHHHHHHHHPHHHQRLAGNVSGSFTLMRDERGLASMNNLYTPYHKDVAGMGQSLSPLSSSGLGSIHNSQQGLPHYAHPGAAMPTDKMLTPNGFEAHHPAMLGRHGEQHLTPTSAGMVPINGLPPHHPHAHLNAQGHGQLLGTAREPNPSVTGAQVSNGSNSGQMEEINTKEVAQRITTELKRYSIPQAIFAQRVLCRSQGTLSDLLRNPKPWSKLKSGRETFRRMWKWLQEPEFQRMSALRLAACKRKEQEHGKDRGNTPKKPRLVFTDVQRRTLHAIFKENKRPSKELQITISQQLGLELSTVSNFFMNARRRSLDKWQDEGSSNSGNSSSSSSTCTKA
Assay: ATG_HNF6_CIS: Attagene CIS-FACTORIAL HepG2 Assay for human Hepatocyte Nuclear Factor 6 (HNF6) (AID 2282952)
Settings: HepG2 Attagene cis-factorial HNF6 reporter transcription; actives raise or lower the signal
Summary of the method: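 HepG2, transient MRTU transfection (cis promoters); 24 h chemical exposure; total RNA → oligo(dT) RT → PCR → 6-FAM labelling → HpaI cut → CE; bidirectional fit vs DMSO.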

Row | SMILES | outcome | AC50
48 | CC(C)C[C@H]1C(=O)N2CCC[C@H]2[C@]2(O)O[C@](NC(=O)[C@@H]3C=C4c5cccc6[nH]c(Br)c(c56)C[C@H]4N(C)C3)(C(C)C)C(=O)N12 | inactive | –
49 | CCOc1ccccc1OCC | inactive | –
50 | C=CC(C)(CCC=C(C)C)OC=O (stereo not given) | inactive | –
51 | NC(=O)Nc1ccc(Cl)cc1 | inactive | –
52 | O=C(O)c1ccc(C(=O)O)cc1 | inactive | –
53 | O=C(O)CCCCC1CCSS1 (stereo not given) | inactive | –
54 | O=C1CCCCCCCCCCCCCCO1 | inactive | –
55 | C=C(C)C(=O)O | inactive | –
56 | Cc1ccc(C(=O)O)o1 | inactive | –
57 | CC(C)(C)NC(N)=O | inactive | –
58 | O=S(=O)(O)c1cccc2c(S(=O)(=O)O)cccc12 | inactive | –
59 | CCC/C=C/C=O | inactive | –
60 | Nc1ccc(S(N)(=O)=O)cc1 | inactive | –
61 | O=C(Cl)c1cccc(C(=O)Cl)c1 | inactive | –
62 | CCN(CC)c1ccc(C(=C2C=CC(=[N+](CC)CC)C=C2)c2ccc(S(=O)(=O)O)cc2S(=O)(=O)[O-])cc1 | inactive | –
63 | O=c1cc(-c2ccccc2)oc2cc(O)cc(O)c12 | inactive | –
64 | CCCc1ccccc1O | inactive | –
65 | NC(N)=NC(=O)c1nc(Cl)c(N)nc1N | inactive | –
66 | C=CC[N+](C)(C)CC=C | inactive | –

Row | SMILES | outcome | AC50
67 | CCCCN | inactive | –
68 | O=C(O)c1cccc([N+](=O)[O-])c1 | inactive | –
69 | CC1=CCC(O)(C(C)C)CC1 (stereo not given) | inactive | –
70 | CN(C)c1ccc(O)c2c1C[C@H]1C[C@H]3[C@H](N(C)C)C(=O)C(C(N)=O)=C(O)[C@@]3(O)C(=O)C1=C2O | inactive | –
71 | O=C(O)CN(CCN(CC(=O)O)CC(=O)O)CCN(CC(=O)O)CC(=O)O | inactive | –
72 | O=C=NC1CCC(CC2CCC(N=C=O)CC2)CC1 (stereo not given) | inactive | –
73 | CC1CC(OC(=O)c2ccccc2O)CC(C)(C)C1 (stereo not given) | inactive | –
74 | CC(C)CCCCCCCOC(=O)c1ccc(C(=O)OCCCCCCCC(C)C)c(C(=O)OCCCCCCCC(C)C)c1 | inactive | –
75 | CCCCCCCCCC=O | inactive | –
76 | CN(C)C(=N)N=C(N)N | inactive | –
77 | C[C@H]1C[C@@H]2[C@H]([C@@H](O)C[C@@]3(C)[C@H]2CC[C@]3(O)C(=O)CO)[C@@]2(C)C=CC(=O)C=C12 | inactive | –
78 | Cc1cccc(Nc2ccccc2C(=O)O)c1C | inactive | –
79 | COc1cc(C=O)ccc1OC(=O)C(C)C | inactive | –
80 | CCc1ccc(C=O)cc1 | inactive | –
81 | Cc1ccccc1C=O | inactive | –
82 | CCC(C)CCCC(C)(C)O (stereo not given) | inactive | –
83 | Cc1ccc(O)c(C(C)(C)C)c1 | – | 156 µM (active)
84 | [Ca+2] | inactive | –
85 | CCCCCCOC(=O)CCCCC | inactive | –
